Shown are actives, neighbours in structure and some others; about 4.1% of the full set was active somewhere.
hgDAF12 agonist: agonists of H. glycines DAF-12 nuclear receptor; activation, % at 6.8 µM; 370,000 tested, 1.8% active; AID 687014; HEK293 GAL4-hgDAF12 UAS-luciferase reporter, agonist luminescence; normalized to butyrate control;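 active = activation above a cutoff set at the mean of all screened compounds plus 3 SD, cut at about 10% in these data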;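 also: 0% = DMSO wells and 100% = sodium butyrate wells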
hcDAF-12 act: activates DAF-12 receptor from parasite H. contortus. AID 652067. HEK293 hcDAF-12 lit1-tk-luc reporter, luminescence; 0% DMSO, 100% Δ7-dafachronic acid. activation, % at 6.8 µM. 370,000 tested, 1.4% active;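 active = activation above the mean of all tested compounds plus 3 SD, cut at about 5.5% in these data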;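 also: 100% = response to 3 µM Δ7-dafachronic acid high control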
DAX1 inh-1: inhibitors of human orphan nuclear receptor DAX1 (NR0B1). inhibition, % at 6.75 µM. 340,000 tested, 0.99% active. AID 504766. HEK293 Gal4-DAX1 luciferase reporter, luminescence;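 active = inhibition above the mean over all tested compounds plus 3 SD, cut at about 4.2% in these data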;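 also: 0% = DAX1-transfected cells with DMSO and 100% = empty-vector control cells with DMSO; inhibition shows as a rise in luminescence from relieved DAX1 repression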
Target sequence (P51843 207-470 limits assumed): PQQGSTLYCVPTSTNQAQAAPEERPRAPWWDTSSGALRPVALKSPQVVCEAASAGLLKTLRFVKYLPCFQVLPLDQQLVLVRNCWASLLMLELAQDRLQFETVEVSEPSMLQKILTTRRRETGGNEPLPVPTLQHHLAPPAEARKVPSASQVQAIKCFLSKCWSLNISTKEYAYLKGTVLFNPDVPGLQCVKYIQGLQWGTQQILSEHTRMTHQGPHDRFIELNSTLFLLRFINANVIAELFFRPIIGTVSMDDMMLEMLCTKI
ssDAF-12 act: S. stercoralis DAF-12 activation, primary screen | HEK293 ssDAF-12/GRIP1 lit1-tk-luc reporter, luminescence; % of 3 µM dafachronic acid response | activation, % at 6.8 µM | 370,000 tested, 1% active | AID 652126;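 active = activation above the mean over all tested compounds plus 3 SD, cut at about 0.9% in these data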;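 also: 0% = DMSO-only wells and 100% = 3 µM delta7-dafachronic acid wells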
DAX1 inh-2: DAX1 (NR0B1) inhibition, primary screen. HEK293T StAR-luciferase reporter, SF-1/DAX-1 repression relief. inhibition, % at 6.8 µM. 370,000 tested, 1.1% active;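 active = inhibition above the mean over all tested compounds plus 3 SD, cut at about 3.6% in these data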;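 also: 0% = DAX-1 cells with DMSO and 100% = cells lacking DAX-1 with DMSO; higher inhibition means more luminescence from relief of DAX-1 repression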
DAX1 inh confirm: confirmation of human DAX1 (NR0B1) inhibitors | inhibition, % at 6.8 µM | HEK293T StAR-promoter luciferase reporter, SF-1/DAX-1 repression | 2,400 tested, 87% active | shares compounds with DAX1 inh-2;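 active = inhibition above the average of every tested compound plus 3 SD, cut at about 3.8% in these data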;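 also: 0% = DAX-1 cells with DMSO and 100% = no DAX-1 control cells with DMSO; active compounds raise luminescence by relieving repression of the StAR reporter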
SF1 mutant ctr: counter-screen for DAX1 inhibitors: nonselective inhibitors with SF-1 AF2 mutant; 2,400 tested, 78% active; inhibition, % at 6.8 µM; HEK293 StAR-luciferase, luminescence; shares compounds with DAX1 inh-2;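 active = inhibition above the mean of all tested compounds plus 3 SD, cut at about 3% in these data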;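 also: 0% = DAX-1 transfected cells with DMSO and 100% = cells without DAX-1 with DMSO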
LXR ag: LXR-beta agonism as hcDAF-12 counter-screen | HEK293 Gal4-LXR tk-luc reporter, luminescence, 24 h; normalized: DMSO 0%, positive control 100% | activation, % at 6.8 µM | 3,400 tested, under 10 active | shares compounds with hcDAF-12 act;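 active = mean percent activation of the reporter above a cutoff set as the average over tested compounds plus their standard deviation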
Target sequence (P55055 whole entry, looked up, the tested form may be a part): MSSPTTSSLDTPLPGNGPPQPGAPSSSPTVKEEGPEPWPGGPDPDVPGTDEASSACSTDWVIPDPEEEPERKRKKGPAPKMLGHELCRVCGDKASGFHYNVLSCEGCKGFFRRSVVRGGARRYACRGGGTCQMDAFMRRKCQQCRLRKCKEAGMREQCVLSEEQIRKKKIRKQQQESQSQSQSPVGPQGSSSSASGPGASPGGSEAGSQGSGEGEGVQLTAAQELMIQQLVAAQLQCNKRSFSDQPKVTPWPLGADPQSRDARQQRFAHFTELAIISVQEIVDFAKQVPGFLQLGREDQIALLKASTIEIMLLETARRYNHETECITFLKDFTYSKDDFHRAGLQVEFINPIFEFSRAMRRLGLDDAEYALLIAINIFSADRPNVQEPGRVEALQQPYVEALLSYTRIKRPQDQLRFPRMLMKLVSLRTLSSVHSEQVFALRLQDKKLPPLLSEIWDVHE
hcDAF12 conf: confirmation of H. contortus DAF-12 agonists. shares compounds with hcDAF-12 act. HEK293 hcDAF-12 lit1-tk-luc reporter, luminescence; % of Δ7-dafachronic acid response. activation, % at 6.8 µM. 3,400 tested, 61% active;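 active = mean activation across triplicate tests above the threshold derived from the earlier primary screen, cut at about 5.5% in these data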;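 also: 0% = DMSO only wells and 100% = 3 µM Δ7-dafachronic acid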
hgDAF12 conf: hgDAF-12 agonism, confirmation assay | shares compounds with hgDAF12 agonist | HEK293 GAL4-hgDAF12 luciferase reporter, agonist mode; percent of butyrate response | activation, % at 6.8 µM | 3,300 tested, 80% active | AID 743050;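 active = mean activation over triplicate wells above the hit cutoff derived from the earlier primary screen, cut at about 11% in these data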;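 also: 0% = DMSO low control and 100% = 2 mM sodium butyrate high control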
LXR ag 2: LXR-beta agonism as DAF-12 counter-screen. shares compounds with hgDAF12 agonist. HEK293 Gal4-LXR luciferase reporter, 24 h. activation, % at 6.8 µM. 3,300 tested, under 10 active. AID 743051;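 active = mean activation of the triplicate above a set limit carried over from the primary screen, none filed active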
An asterisk follows results filed as active; / = not tested or not shown.

SMILES | hgDAF12 agonist | hcDAF-12 act | DAX1 inh-1 | ssDAF-12 act | DAX1 inh-2 | DAX1 inh confirm | SF1 mutant ctr | LXR ag | hcDAF12 conf | hgDAF12 conf | LXR ag 2
Cc1ccccc1C(=O)Nc1nnc(-c2ccco2)s1 | 16* | 9.4* | -1 | 1.1* | 5.2* | 9.0* | 4.1* | 1 | 8.2* | 12* | 1
O=C(NC(=S)Nc1cc([N+](=O)[O-])ccc1O)c1ccc2c(c1)OCO2 | 16* | 9.2* | 1 | 0 | 10.0* | 16* | 7.4* | 2 | 9.7* | 18* | 1
COc1ccccc1C(=O)Nc1nnc(-c2ccco2)s1 | 19* | 15* | 4.5* | 2.0* | 8.4* | 12* | 9.0* | 1 | 14* | 21* | 1
Cc1ccc(C)c(-c2nc3ccc(N)cc3[nH]2)c1 | -1 | -1 | 3 | -1 | 0 | / | / | / | / | / | /
c1nc(NCC2CCCO2)c2cc(-c3ccc4c(c3)OCO4)ccc2n1 (configuration not stated) | 2 | 1 | / | -1 | / | / | / | / | / | / | /
COC(=O)c1ccc(-c2nc3ccccc3[nH]2)cc1 | 15* | 5 | -1 | 1 | 5.3* | 18* | 9.4* | / | / | 13* | 1
C[C@@H](NC(=O)[C@H]1O[C@@H](n2cnc3c(N)ncnc32)[C@H](O)[C@@H]1O)c1cccc2ccccc12 | -2 | -2 | / | -1 | 2 | / | / | / | / | / | /
O=c1c2cccc3c2c(nn1CN1CCOCC1)-c1ccccc1-3 | / | / | 2 | / | / | / | / | / | / | / | /
COc1ccc2oc(C(=O)Nc3ccccn3)c(C)c2c1 | 21* | 18* | 0 | 1.1* | 13* | 12* | 6.1* | 2 | 18* | / | /
Cc1cc(-c2ccc(F)cc2)n2ncc(-c3ccccc3)c2n1 | -9 | -3 | / | -1 | -2 | / | / | / | / | / | /
CC1Sc2ccc(C(=O)Nc3ncccc3O)cc2NC1=O (configuration not stated) | 18* | 5 | 2 | 0 | 13* | 8.3* | 3.2* | / | / | 15* | 1
CCCc1ccc(OC(=O)c2ccc(O)cc2Cl)cc1 | 16* | 8.4* | 2 | 1 | 5.3* | 14* | 6.0* | 2 | 8.1* | 2 | 1
Cc1ccc(NCc2nc3ccccc3n2C)cc1 | 14* | 15* | 3 | 3.5* | 6.3* | 15* | 8.2* | 1 | 17* | 18* | 1
O=C(COC(=O)c1ccccc1O)Nc1ccc2ccccc2c1 | 0 | 3 | -1 | -1 | 0 | / | / | / | / | / | /
Cc1ccsc1C(=O)Nc1ccc2c(c1)OCCO2 | 21* | 5 | -1 | -1 | 4.6* | 14* | 7.7* | / | / | 15* | 1
N/C(=N\OC(=O)c1ccccc1Cl)c1ccccc1 | 18* | 17* | 2 | 3.3* | 6.1* | 19* | 11* | 3 | 26* | / | /
Cc1ccc2nc(-c3ccccc3N)[nH]c2c1 | 22* | 9.2* | -1 | 1 | 5.1* | 14* | 5.9* | 2 | 10.0* | 19* | 1
CC(C)(C)NC(=O)C(c1ccccc1F)n1c(=O)c(-c2ccccc2)nc2ccccc21 (configuration not stated) | -2 | -2 | / | -1 | 0 | / | / | / | / | / | /
Cc1cc(C)n(-c2nc3ccccc3nc2Nc2ccc(CC(=O)O)cc2)n1 | 0 | 2 | 0 | -1 | -2 | / | / | / | / | / | /
Brc1ccc2nc(-c3c[nH]c4ccccc34)cn2c1 | 22* | 11* | 6.2* | 0 | 8.8* | 18* | 8.5* | 2 | 9.6* | 21* | 1
COc1ccc(NC2SC(=O)N(C)C2=O)cc1 (configuration not stated) | 10 | 0 | 0 | 0 | 0 | / | / | / | / | / | /
COc1ccc(-c2cc(=O)c3ccc(O)cc3o2)cc1 | 16* | 3 | 3 | -1 | 7.8* | 10* | 5.7* | / | / | 14* | 1
COc1ccc(-c2cc(=O)c3cc(OC)ccc3o2)cc1 | 20* | 8.1* | 3 | 0 | 9.0* | 9.7* | 1 | 2 | 7.2* | 20* | 1
COc1ccc(C(=O)Nc2ccc3c(c2)OCCO3)c(OC)c1 | 22* | 5.7* | 2 | 0 | 9.4* | 13* | 9.1* | / | / | 17* | 1
COc1ccc2cc3cc(C(=O)N4CCCCC4C)oc3nc2c1 (configuration not stated) | 14* | 4 | -1 | 0 | 11* | 10* | 5.3* | / | / | 17* | 1
SMILES | hgDAF12 agonist | hcDAF-12 act | DAX1 inh-1 | ssDAF-12 act | DAX1 inh-2 | DAX1 inh confirm | SF1 mutant ctr | LXR ag | hcDAF12 conf | hgDAF12 conf | LXR ag 2
Cc1cnc(NC(=O)COc2ccc3c(c2)CCC3)s1 | 25* | 6.1* | 1 | 1.3* | 13* | 14* | 5.3* | / | / | 25* | 1
O=C(CCCc1ccccc1)N1CCc2ccccc21 | 16* | 7.8* | 2 | 2.0* | 6.2* | 17* | 6.7* | 2 | 10* | 18* | 1
Cc1cccc(-c2cc3nc(C)cc(N4CC(C)CC(C)C4)n3n2)c1 (configuration not stated) | 1 | -2 | 1 | -1 | 0 | / | / | / | / | / | /
CC1CCC(NC(=O)c2cccn2C)CC1 (configuration not stated) | 15* | 4 | 3 | 0 | 10.0* | 14* | 7.4* | / | / | 14* | 1
C/C(=N\Nc1ccccc1)c1c(O)cc(C)oc1=O | 1 | -2 | 3 | -1 | 0 | / | / | / | / | / | /
Cc1nc(NC(=O)c2csc3ccccc23)sc1C | 24* | 13* | 2 | 1.5* | 5.1* | 12* | 5.0* | 2 | 9.7* | 20* | 1
COc1cc(NC(=S)NNC(=O)C(C)(C)O)cc(OC)c1 | 3 | -2 | 2 | -2 | 0 | / | / | / | / | / | /
CCOc1cccc2sc(NC(=O)CC)nc12 | -1 | -3 | 0 | -1 | 0 | / | / | / | / | / | /
CCOC(=O)CCCc1ccc(/C(C)=N/NC(N)=S)cc1 | 4 | -1 | 0 | -1 | -1 | / | / | / | / | / | /
COc1cc(Cl)cc(/C=C/c2ccc3ccccc3n2)c1OC(C)=O | 21* | 4 | 0 | 0 | 5.1* | 11* | 5.3* | / | / | 13* | 1
